Records with an inconclusive call do not appear. Active and inactive are the calls of the source. Unless noted, calls follow the shape of the full dose curve.
Tests used:
[1] = Nuclear factor erythroid 2-related factor 2/antioxidant responsive element (Nrf2/ARE) small molecule agonists: qHTS cell viability counter screen in human keratinocytes (AID 1919968; active = well fitted curve in the direction sought with a large enough effect in the repeat runs; an effect the other way counts as inactive or inconclusive; also: nearly all actives have a fitted effect of over 55% in size)
Method in brief: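 Parallel cytotoxicity read: KeratinoSens HaCaT cells, compound treatment 23 h, viability by CellTiter-Fluor fluorescence 1 h post-reagent.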

[2] = Nuclear factor erythroid 2-related factor 2/antioxidant responsive element (Nrf2/ARE) small molecule agonists: luciferase reporter gene qHTS assay in human keratinocytes (AID 1919969); also: nearly all actives have a fitted effect of over 35% in size
[3] = target: Gonadotropin-releasing hormone receptor (Homo sapiens) (UniProt P30968); test: Human gonadotropin-releasing hormone receptor (GnRHR) small molecule agonists, calcium flux assay in GnRHR-HEK293 cells (AID 1920063); also: nearly all actives have a fitted effect of over 35% in size
Sequence of Gonadotropin-releasing hormone receptor (Homo sapiens) (P30968 whole entry, looked up): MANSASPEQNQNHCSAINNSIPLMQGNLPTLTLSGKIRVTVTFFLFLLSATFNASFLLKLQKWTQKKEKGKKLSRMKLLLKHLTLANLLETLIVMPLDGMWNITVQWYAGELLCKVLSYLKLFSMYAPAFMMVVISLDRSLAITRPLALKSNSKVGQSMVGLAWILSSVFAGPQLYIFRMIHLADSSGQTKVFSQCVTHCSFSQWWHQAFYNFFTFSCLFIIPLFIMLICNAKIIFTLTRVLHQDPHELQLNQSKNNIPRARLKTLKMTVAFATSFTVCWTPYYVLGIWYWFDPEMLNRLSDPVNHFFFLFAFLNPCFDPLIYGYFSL
Method in brief: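 Calcium flux, agonist mode, human GnRHR stably integrated in HEK293; dye 1 h at 37 C before compound; Ex/Em=480/540 kinetic read, 3 min; 15 concentrations, triplicate.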

[4] = target: KiSS-1 receptor (Homo sapiens) (UniProt Q969F8); test: Human kisspeptin (KISS1R) small molecule agonists, calcium flux assay in KISS1R-HEK293 cells (AID 1920064; active = well fitted curve in the direction sought with a large enough effect in the repeat runs; an effect the other way counts as inactive or inconclusive)
Sequence of KiSS-1 receptor (Homo sapiens) (Q969F8 whole entry, looked up): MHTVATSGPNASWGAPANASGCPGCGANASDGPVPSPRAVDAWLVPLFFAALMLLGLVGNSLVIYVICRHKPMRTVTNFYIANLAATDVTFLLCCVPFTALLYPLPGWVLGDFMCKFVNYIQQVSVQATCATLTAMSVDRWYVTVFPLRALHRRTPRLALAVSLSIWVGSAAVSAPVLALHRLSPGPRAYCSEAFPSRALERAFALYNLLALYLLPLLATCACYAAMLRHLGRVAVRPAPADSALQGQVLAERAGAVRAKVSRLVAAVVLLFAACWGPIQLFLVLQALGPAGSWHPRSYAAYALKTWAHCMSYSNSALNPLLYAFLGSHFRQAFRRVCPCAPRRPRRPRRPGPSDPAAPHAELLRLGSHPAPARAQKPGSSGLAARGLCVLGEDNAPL
Method in brief: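 Triplicate 15-concentration series were applied to dye-loaded human KISS1R HEK293 cells, and agonist-evoked calcium fluorescence was captured for 3 min.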

[5] = G protein-coupled receptor (GPCR) small molecule agonists, calcium flux assay: HEK293 wild type cell line counter screen (AID 1920065)
Method in brief: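 Non-specific calcium responders were flagged by adding DMSO-dissolved compounds to dye-loaded cells and reading 480/540 nm fluorescence each second for 3 min; ATP served as positive control.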

[6] = p53 small molecule agonists, cell-based qHTS assay with human liver microsomes (AID 1963577);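 also: p53 response element beta-lactamase reporter cells with liver microsomes plus NADPH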
Method in brief: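 16 h, 37 C exposure of p53RE-bla cells to compounds with human liver microsomes and NADPH (0.5 mg/mL final each); detection via LiveBLAzer mixture, 2 h dark at room temperature.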

[7] = p53 small molecule agonists, cell-based qHTS assay with rat liver microsomes (AID 1963578)
Method in brief: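 With rat liver microsomes and NADPH present (0.5 mg/mL final each), p53RE-bla cells are treated with compound for 16 h at 37 C. LiveBLAzer detection mixture is then applied for 2 h at room temperature in the dark.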

[8] = p53 small molecule agonists, cell-based qHTS assay with human liver microsomes: qHTS cell viability counter screen (AID 1963579); also: nearly all actives have a fitted effect of over 45% in size
Method in brief: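 In this multiplexed counter screen, the reporter plates were subsequently treated with CellTiter-Glo so that cell viability, reflected by luminescence, could be recorded for p53RE-bla cells dosed 16 h with compounds under microsomal activation (HLM and NADPH).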

[9] = p53 small molecule agonists, cell-based qHTS assay with rat liver microsomes: qHTS cell viability counter screen (AID 1963580); also: nearly all actives have a fitted effect of over 45% in size
Method in brief: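 Cytotoxicity counter screen: intracellular ATP read by CellTiter-Glo luminescence in the p53 reporter wells. HCT-116 p53RE-bla cells were treated for 16 h at 37 C alongside rat liver microsomes and NADPH, each 0.5 mg/mL final.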

[10] = p53 small molecule agonists, cell-based qHTS assay: qHTS cell viability counter screen (AID 1963581); also: nearly all actives have a fitted effect of over 45% in size
Method in brief: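 Multiplexed with the reporter read, a CellTiter-Glo step (30 min, room temperature) gauges ATP-based viability of HCT-116 p53RE-bla cells after 16 h compound incubation at 37 C.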

[11] = p53 small molecule agonists, cell-based qHTS assay (AID 1963582; active = well fitted activation curve with a large enough effect in the signal ratio in the repeat runs, not every such curve was filed as active; the % refers to the signal ratio)
Method in brief: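 Beta-lactamase reporter cells (p53RE-bla) treated with compounds for 16 h at 37 C; FRET substrate, 2 h, room temperature; fluorescence intensity.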

[12] = target: 5-hydroxytryptamine receptor 2A (Homo sapiens) (UniProt P28223); test: 5-hydroxytryptamine receptor 2A (HTR2A) small molecule antagonists, cell-based qHTS assay (AID 1963586); also: nearly all actives have a fitted effect of over 45% in size
Sequence of 5-hydroxytryptamine receptor 2A (Homo sapiens) (P28223 whole entry, looked up): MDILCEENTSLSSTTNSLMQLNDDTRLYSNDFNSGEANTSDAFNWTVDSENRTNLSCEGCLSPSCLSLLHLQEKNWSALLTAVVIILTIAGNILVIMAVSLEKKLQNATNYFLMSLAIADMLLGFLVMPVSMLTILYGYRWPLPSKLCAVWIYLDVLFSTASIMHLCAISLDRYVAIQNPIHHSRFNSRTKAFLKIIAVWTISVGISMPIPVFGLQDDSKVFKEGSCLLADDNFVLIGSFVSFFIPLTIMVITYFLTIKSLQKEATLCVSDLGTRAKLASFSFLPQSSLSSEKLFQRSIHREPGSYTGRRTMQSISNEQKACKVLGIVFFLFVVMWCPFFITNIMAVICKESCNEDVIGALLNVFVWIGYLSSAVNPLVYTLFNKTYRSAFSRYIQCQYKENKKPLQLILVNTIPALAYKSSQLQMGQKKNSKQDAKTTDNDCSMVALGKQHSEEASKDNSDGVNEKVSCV
Method in brief: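 CHO cells stably expressing human HTR2A were plated for 18 h at 37 C, then loaded with calcium dye for 1 h. Compounds were preincubated 5 min at room temperature before DOI (4 nM solution) was added. Kinetic fluorescence was read for 3 min.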

[13] = target: 5-hydroxytryptamine receptor 2A (Homo sapiens) (UniProt P28223); test: 5-hydroxytryptamine receptor 2A (HTR2A) small molecule agonists, cell-based qHTS assay (AID 1963587); also: nearly all actives have a fitted effect of over 30% in size
Method in brief: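 Kinetic calcium-flux fluorescence (2 min, 1 sec intervals) after compound addition in agonist mode. HTR2A-CHO cells were cultured 18 h, then dye-loaded 1 h at 37 C.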

[14] = target: Muscarinic acetylcholine receptor M1 (Homo sapiens) (UniProt P11229); test: Cholinergic receptor muscarinic 1 (CHRM1) small molecule antagonists, cell-based qHTS assay (AID 1963588); also: nearly all actives have a fitted effect of over 40% in size
Sequence of Muscarinic acetylcholine receptor M1 (Homo sapiens) (P11229 whole entry, looked up): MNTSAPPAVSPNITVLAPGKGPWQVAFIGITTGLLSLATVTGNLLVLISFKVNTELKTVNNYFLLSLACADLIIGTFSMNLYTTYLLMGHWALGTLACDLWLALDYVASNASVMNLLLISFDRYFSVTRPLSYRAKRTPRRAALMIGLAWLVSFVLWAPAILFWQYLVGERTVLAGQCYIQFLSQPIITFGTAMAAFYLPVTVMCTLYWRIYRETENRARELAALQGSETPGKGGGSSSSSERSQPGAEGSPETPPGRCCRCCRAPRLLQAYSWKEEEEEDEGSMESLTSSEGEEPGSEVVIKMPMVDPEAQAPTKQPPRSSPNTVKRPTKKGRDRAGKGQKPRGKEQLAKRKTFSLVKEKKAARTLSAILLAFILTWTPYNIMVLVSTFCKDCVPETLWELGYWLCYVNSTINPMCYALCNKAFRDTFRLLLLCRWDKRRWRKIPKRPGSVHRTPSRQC
Method in brief: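 Compounds were tested at 15 concentrations in three independent runs. Dye-loaded CHRM1-CHO cells were exposed 5 min at room temperature before stimulation by acetylcholine added at 50nM. Intracellular calcium was read kinetically on FDSS for 3 min.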

[15] = target: Muscarinic acetylcholine receptor M1 (Homo sapiens) (UniProt P11229); test: Cholinergic receptor muscarinic 1 (CHRM1) small molecule agonists, cell-based qHTS assay (AID 1963589); also: nearly all actives have a fitted effect of over 35% in size
Method in brief: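 qHTS, 15-point titration, 3 independent runs: compounds pin-transferred onto dye-loaded CHRM1-CHO cells (human M1), calcium fluorescence followed every second to detect agonism.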

[16] = cAMP Responsive Elements (CRE) small molecule agonists, cell-based qHTS assay (AID 1963590)
Method in brief: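 Quantitative HTS for CRE agonists: HEK 293T CRE-bla cells, overnight plating, 3 h compound incubation at 37 C/5% CO2, then 2 h room-temperature LiveBLAzer B/G FRET substrate loading.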

[17] = cAMP Responsive Elements (CRE) small molecule antagonists, cell-based qHTS assay (AID 1963591; active = well fitted inhibition curve with a large enough effect in the signal ratio in the repeat runs, not every such curve was filed as active; the % refers to the signal ratio)
Method in brief: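 Fluorescence intensity from cleaved LiveBLAzer B/G substrate (2 h, room temperature) quantified CRE-bla activity in HEK 293T cells exposed 3 h to compound with 0.25 uM final NKH477.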

[18] = target: Beta-2 adrenergic receptor (Homo sapiens) (UniProt P07550); test: Adrenergic beta2 receptor (ADRB2) small molecule antagonists, cell-based qHTS assay (AID 1963592); also: series mostly up to about 92 µM; nearly all actives have a fitted effect of over 50% in size
Sequence of Beta-2 adrenergic receptor (Homo sapiens) (P07550 whole entry, looked up): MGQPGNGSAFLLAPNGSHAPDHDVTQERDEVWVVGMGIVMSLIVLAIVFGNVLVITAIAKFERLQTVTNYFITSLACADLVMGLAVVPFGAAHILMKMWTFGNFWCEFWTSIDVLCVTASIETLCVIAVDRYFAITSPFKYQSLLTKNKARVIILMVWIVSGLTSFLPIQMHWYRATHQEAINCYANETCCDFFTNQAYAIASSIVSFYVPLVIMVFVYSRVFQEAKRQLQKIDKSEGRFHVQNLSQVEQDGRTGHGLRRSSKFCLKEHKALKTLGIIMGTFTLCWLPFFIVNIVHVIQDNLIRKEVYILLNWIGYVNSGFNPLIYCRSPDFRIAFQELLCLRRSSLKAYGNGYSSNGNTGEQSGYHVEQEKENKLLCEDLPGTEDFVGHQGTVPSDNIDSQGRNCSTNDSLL
Method in brief: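 Assay format: CHO-ADRB2 cells, 18-20hr seeding at 37C/5% CO2, then compound plus 1nM isoproterenol agonist mix for 0.5hr RT. Homogeneous time-resolved fluorescence cAMP detection after 1hr, expressed as 665/615 nm ratio.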

[19] = target: D(2) dopamine receptor (Homo sapiens) (UniProt P14416); test: Dopamine D2 receptor (DRD2) small molecule antagonists, cell-based qHTS assay (AID 1963595; active = well fitted inhibition curve with a large enough effect in the signal ratio in the repeat runs, with a control signal flat; the % refers to the signal ratio)
Sequence of D(2) dopamine receptor (Homo sapiens) (P14416 whole entry, looked up): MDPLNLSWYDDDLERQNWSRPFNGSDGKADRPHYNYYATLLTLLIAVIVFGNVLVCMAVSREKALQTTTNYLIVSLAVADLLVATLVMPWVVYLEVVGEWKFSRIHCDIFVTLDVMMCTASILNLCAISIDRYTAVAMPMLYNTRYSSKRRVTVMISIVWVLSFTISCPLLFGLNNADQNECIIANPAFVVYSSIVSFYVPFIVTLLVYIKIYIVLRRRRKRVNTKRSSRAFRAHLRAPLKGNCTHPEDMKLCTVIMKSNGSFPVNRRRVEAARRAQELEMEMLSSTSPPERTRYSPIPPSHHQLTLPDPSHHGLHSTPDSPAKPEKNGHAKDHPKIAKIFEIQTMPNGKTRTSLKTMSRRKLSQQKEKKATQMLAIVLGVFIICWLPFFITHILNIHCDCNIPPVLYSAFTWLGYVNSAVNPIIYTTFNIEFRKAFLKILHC
Method in brief: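 Readout: HTRF cAMP, cAMP-d2 competing with cellular cAMP for anti-cAMP cryptate, read after 1 h. Cells: DRD2-HEK293. Conditions: 0.1 mM Ro20-1724, 12 nM quinpirole, 200 nM NKH477, 30 min RT.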

[20] = target: D(2) dopamine receptor (Homo sapiens) (UniProt P14416); test: Dopamine D2 receptor (DRD2) small molecule agonists, cell-based qHTS assay (AID 1963594); also: nearly all actives have a fitted effect of over 35% in size
Method in brief: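 cAMP accumulation in DRD2-HEK293 cells measured by HTRF after 1 h detection; compounds added 10 min before NKH477 (200nM […]) forskolin-analogue stimulation, 30 min at room temperature, with Ro20-1724 present at 0.1 mM final.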
% is scaled to controls: 0 for no effect and ±100 for the full control effect.

C=CC(=O)OCCN(CC)CC
inactive: Potency [1] | Potency [2] | Potency [3] | Potency [4] | Potency [5] | Potency [6] | Potency [7] | Potency [8] | Potency [9] | Potency [10] | Potency [11] | Potency [12] | Potency [13] | Potency [14] | Potency [15] | Potency [16] | Potency [17] | Potency [18] | Potency [19]

CC(=O)CC(N)=O
inactive: Potency [1] | Potency [2] | Potency [3] | Potency [4] | Potency [5] | Potency [6] | Potency [7] | Potency [8] | Potency [9] | Potency [10] | Potency [11] | Potency [12] | Potency [13] | Potency [14] | Potency [15] | Potency [16] | Potency [17] | Potency [18] | Potency [19]

COC(=O)N[C@H](C(=O)N[C@@H](Cc1ccccc1)[C@@H](O)CN(Cc1ccc(-c2ccccn2)cc1)NC(=O)[C@@H](NC(=O)OC)C(C)(C)C)C(C)(C)C
inactive: Potency [1] | Potency [2] | Potency [3] | Potency [4] | Potency [5] | Potency [6] | Potency [7] | Potency [8] | Potency [9] | Potency [10] | Potency [11] | Potency [12] | Potency [13] | Potency [14] | Potency [15] | Potency [16] | Potency [17] | Potency [18] | Potency [19]

CC(=O)c1cc2ccccc2s1
inactive: Potency [1] | Potency [2] | Potency [3] | Potency [4] | Potency [5] | Potency [6] | Potency [7] | Potency [8] | Potency [9] | Potency [10] | Potency [11] | Potency [12] | Potency [13] | Potency [14] | Potency [15] | Potency [16] | Potency [17] | Potency [18] | Potency [19]

N#Cc1cc(NC(=O)C(=O)O)c(Cl)c(NC(=O)C(=O)O)c1
inactive: Potency [1] | Potency [2] | Potency [3] | Potency [4] | Potency [5] | Potency [6] | Potency [7] | Potency [8] | Potency [9] | Potency [10] | Potency [11] | Potency [12] | Potency [13] | Potency [14] | Potency [15] | Potency [16] | Potency [17] | Potency [18] | Potency [20]

CCOCCC(=O)OCC
inactive: Potency [1] | Potency [2] | Potency [3] | Potency [4] | Potency [5] | Potency [6] | Potency [7] | Potency [8] | Potency [9] | Potency [10] | Potency [11] | Potency [12] | Potency [13] | Potency [14] | Potency [15] | Potency [16] | Potency [17] | Potency [18] | Potency [20] | Potency [19]

CC(=O)N1CCN(c2ccc(O)cc2)CC1
inactive: Potency [1] | Potency [2] | Potency [3] | Potency [4] | Potency [5] | Potency [6] | Potency [7] | Potency [8] | Potency [9] | Potency [10] | Potency [11] | Potency [12] | Potency [13] | Potency [14] | Potency [15] | Potency [16] | Potency [17] | Potency [18] | Potency [20] | Potency [19]

CCCCCCCCCCCCCCCCI
inactive: activity change, negative = cytotoxicity [1] 1.33% [at 19 µM] | activity, positive = activation [2] -9.58% [at 19 µM] | activity change [3] 0.684% [at 11.8 µM, stronger effect = higher value] | activation [4] 7.41% [at 15.8 µM] | activation [5] 2.83% [at 11.8 µM] | activation [6] -0.459% [at 13.5 µM] | activation [7] -1.95% [at 13.6 µM] | activity change, negative = cytotoxicity [8] 1.61% [at 13.5 µM] | activity change, negative = cytotoxicity [9] -2.18% [at 13.5 µM] | activity change, negative = cytotoxicity [10] -8.29% [at 13.5 µM] | activation [11] -4.93% [at 13.5 µM] | activity, negative = inhibition [12] -0.251% [at 12.7 µM] | activation [13] -2.69% [at 15.9 µM] | activity, negative = inhibition [14] -11% [at 12.6 µM] | activation [15] 1.29% [at 15.8 µM] | activation [16] -1.28% [at 19 µM] | activity change, negative = inhibition [17] -14.2% [at 18.9 µM] | activity change, negative = inhibition [18] 0.138% [at 19 µM] | activation [20] 2.88% [at 19 µM]

CCCC(=O)CC
inactive: Potency [1] | Potency [2] | Potency [3] | Potency [4] | Potency [5] | Potency [6] | Potency [7] | Potency [8] | Potency [9] | Potency [10] | Potency [11] | Potency [12] | Potency [13] | Potency [14] | Potency [15] | Potency [16] | Potency [17] | Potency [18] | Potency [20] | Potency [19]

CCCCCCC1(C)CCC(=O)O1 (centres undefined)
inactive: Potency [1] | Potency [2] | Potency [3] | Potency [4] | Potency [5] | Potency [6] | Potency [7] | Potency [8] | Potency [9] | Potency [10] | Potency [11] | Potency [12] | Potency [13] | Potency [14] | Potency [15] | Potency [16] | Potency [17] | Potency [18] | Potency [20] | Potency [19]

COc1cc(/C=C/C(N)=O)cc(OC)c1OC
inactive: Potency [1] | Potency [2] | Potency [3] | Potency [4] | Potency [5] | Potency [6] | Potency [7] | Potency [8] | Potency [9] | Potency [10] | Potency [11] | Potency [12] | Potency [13] | Potency [14] | Potency [15] | Potency [16] | Potency [17] | Potency [18] | Potency [20] | Potency [19]

— PubChem BioAssay (Tox21)
